The nature of test [1]: qHTS of pediatric cancer cell lines to identify multiple opportunities for drug repurposing: Primary screen for TC32 cells (AID 1347089). Note: nearly all actives have a fitted effect of over 60% in size. The procedure, abridged: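 qHTS, TC32, 48 h drug treatment, CellTiter-Glo luminescence as a proxy for metabolically active cells; primary top concentration 46 µM (MIPE 11-pt, NPC 8-pt); confirmatory 11-pt.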
For orientation: In qHTS, concentration-response curves come from the screen itself.

A short description of test [2]: qHTS of pediatric cancer cell lines to identify multiple opportunities for drug repurposing: Primary screen for U-2 OS cells (AID 1347096). Note: nearly all actives have a fitted effect of over 50% in size. The procedure, abridged:
(§1)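 Cells (500-1,000/well) rested 5 h, then received compounds for 48 h; metabolically active cells were measured by CellTiter-Glo luminescence. Final concentrations spanned up to 46 µM (MIPE, 11-point) or 0.59 nM-46 µM (NPC, 8-point) in primary screens, 11-point in follow-ups.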

Test [3] in a line: qHTS of pediatric cancer cell lines to identify multiple opportunities for drug repurposing: Primary screen for SK-N-SH cells (AID 1347098). Note: nearly all actives have a fitted effect of over 65% in size. Note: potency is the fitted concentration of half-maximal effect. The method, boiled down:
as §1

Test [4] in a line: qHTS of pediatric cancer cell lines to identify multiple opportunities for drug repurposing: Primary screen for NB1643 cells (AID 1347099). Note: nearly all actives have a fitted effect of over 50% in size. Note: potency is the fitted concentration of half-maximal effect. The method, boiled down:
(§2)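 Readout: CellTiter-Glo luminescence, 48 h treatment. Controls DMSO (neutral) and bortezomib 2.3 µM final (positive). Potency and efficacy taken from primary-screen concentration-response curves.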

Test [5] can be described thus: qHTS of pediatric cancer cell lines to identify multiple opportunities for drug repurposing: Primary screen for Rh18 cells (AID 1347102). Note: nearly all actives have a fitted effect of over 65% in size. Note: potency is the fitted concentration of half-maximal effect. The procedure, abridged:
as §1

Test [6] in a line: qHTS of pediatric cancer cell lines to identify multiple opportunities for drug repurposing: Primary screen for OHS-50 cells (AID 1347103). Note: nearly all actives have a fitted effect of over 40% in size. Note: potency is the fitted concentration of half-maximal effect. The procedure, abridged:
as §1

The nature of test [7]: qHTS of pediatric cancer cell lines to identify multiple opportunities for drug repurposing: Primary screen for DAOY cells (AID 1347090). Note: nearly all actives have a fitted effect of over 55% in size. Note: potency is the fitted concentration of half-maximal effect. The method, boiled down: (§3)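 Cell viability, CellTiter-Glo luminescence; 500-1,000 cells/well, 8- or 11-point titration, 48 h compound exposure at 37 degrees C, 5% CO2. Controls: DMSO neutral, bortezomib 2.3 µM final as positive.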
A short description of test [8]: qHTS of pediatric cancer cell lines to identify multiple opportunities for drug repurposing: Primary screen for SK-N-MC cells (AID 1347093). Note: potency is the fitted concentration of half-maximal effect. The method, boiled down: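 Metabolically active cells were quantified by ATP-dependent luminescence (CellTiter-Glo, 15 min at room temperature) following 48 h treatment. Cells had been plated at 500-1,000 per well and settled for 5 h beforehand.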

Test [9] can be described thus: qHTS of pediatric cancer cell lines to identify multiple opportunities for drug repurposing: Primary screen for BT-37 cells (AID 1347094). Note: potency is the fitted concentration of half-maximal effect. The method, boiled down: as §2
A short description of test [10]: qHTS of pediatric cancer cell lines to identify multiple opportunities for drug repurposing: Primary screen for NB-EBc1 cells (AID 1347095). Note: potency is the fitted concentration of half-maximal effect. The method, boiled down: as §2
Test [11] in a line: qHTS of pediatric cancer cell lines to identify multiple opportunities for drug repurposing: Primary screen for Saos-2 cells (AID 1347097). Note: nearly all actives have a fitted effect of over 40% in size. Note: potency is the fitted concentration of half-maximal effect. The method, boiled down: as §2
A short description of test [12]: qHTS of pediatric cancer cell lines to identify multiple opportunities for drug repurposing: Primary screen for BT-12 cells (AID 1347101). Note: nearly all actives have a fitted effect of over 25% in size. Note: potency is the fitted concentration of half-maximal effect. The procedure, abridged: as §1
Test [13] in a line: qHTS of pediatric cancer cell lines to identify multiple opportunities for drug repurposing: Primary screen for SJ-GBM2 cells (AID 1347091). Note: potency is the fitted concentration of half-maximal effect. The procedure, abridged:
as §3

A short description of test [14]: qHTS of pediatric cancer cell lines to identify multiple opportunities for drug repurposing: Primary screen for A673 cells (AID 1347092). Note: nearly all actives have a fitted effect of over 45% in size. Note: potency is the fitted concentration of half-maximal effect. The method, boiled down:
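Luminescence from CellTiter-Glo, taken after 15 min at room temperature, served as the proxy for metabolically active cells following 48 h treatment. Both potency and efficacy were taken from curves fitted to the titration data.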

The nature of test [15]: qHTS of pediatric cancer cell lines to identify multiple opportunities for drug repurposing: Primary screen for LAN-5 cells (AID 1347100). Note: potency is the fitted concentration of half-maximal effect. The procedure, abridged: as §1

Inconclusive results are not listed. Activity calls are given as the source filed them. Calls come from the whole dose curve; as a rule, active = well fitted curve in the direction sought with a large enough effect; inconclusive = small, poorly fitted or top-dose-only effect, or another doubt; inactive = no such curve, though single readings can be large; an effect the other way counts as inactive or inconclusive.

The record followed here is PubChem BioAssay (NCATS).

Regarding `CCCC(=O)O[C@]1(C(=O)CCl)[C@@H](C)C[C@H]2[C@@H]3CCC4=CC(=O)C=C[C@]4(C)[C@@]3(F)C(=O)C[C@@]21C`, the Potency result in [1], in [2], in test [3], in [4] and in [5] was “inactive” throughout. Further, the Potency in test [6] is 13.8 µM (active).
Consider `Oc1ccc(CCNCCCCCCNCCc2ccccc2)cc1O`, for which the Potency entry in test [7], in [9], in [10], in [2] and in [4] was “inactive” in each case. In addition, the Potency in [8] is 23.7 µM (active).
As for `CN1CCC(N(Cc2cccs2)c2ccccc2)CC1`, the Potency result in test [1] and in test [2] was “inactive” in each case. The Potency in [8] is 26.6 µM (active); in [11], 21.1 µM (active); in test [12], 21.9 µM (active).
Consider `NS(=O)(=O)c1cc(C(=O)NN2C[C@H]3[C@H]4CCC(C4)[C@H]3C2)ccc1Cl`, for which the Potency entry in test [1], in [13], in [14], in [8], in [9] and in [10] was “inactive” each time. The Potency entry in [2], in [11], in test [3], in test [4], in test [15] and in test [12] was “inactive” throughout. Besides, the Potency result in test [5] and in [6] was “inactive” throughout.
For `N=C(N)c1ccc(OCCCOc2ccc(C(=N)N)cc2)cc1`, the Potency result in test [1], in [13], in test [14], in test [8], in [9] and in test [10] was “inactive” in each case. In addition, the Potency entry in [4], in test [15], in test [5] and in [6] was “inactive” throughout. Also, in test [12], the Potency is 2.19 µM (active).
Take `CCCCCC(=O)O[C@]1(C(C)=O)CC[C@H]2[C@@H]3CCC4=CC(=O)CC[C@]4(C)[C@H]3CC[C@@]21C`: the Potency result in [1] was “inactive”. Besides, the Potency was 21.1 µM (active) in test [7]; 13.3 µM (active) in [8]; 24.4 µM (active) in test [3]; 18.8 µM (active) in test [4]; 26.6 µM (active) in test [15]; 27.6 µM (active) in [12]. The Potency in test [6] is 15.5 µM (active).
On to `NC(=O)C1(N2CCCCC2)CCN(CCCN2c3ccccc3CCc3ccc(Cl)cc32)CC1`, for which the Potency in test [11] was 21.1 µM (active); in [3] it was 13.7 µM (active); in [12], 19.5 µM (active); in test [6], 24.6 µM (active).
Regarding `CCOC(=O)C1=C(C)NC(C)=C(C(=O)OCC)C1c1ccccc1/C=C/C(=O)OC(C)(C)C`, the Potency result in [1] is “inactive”. For the same molecule, the Potency in [3] is 27.3 µM (active); in [6] it was 15.5 µM (active).
In the case of `CCCCCCCCCCCCCC[N+](C)(C)C`, the Potency in [7] is 10.6 µM (active); in [13], 11.9 µM (active); in [14] it was 2.11 µM (active); in test [8], 3.35 µM (active); in [9], 15.5 µM (active); in test [10], 21.1 µM (active). The Potency was 16.8 µM (active) in test [11]; 15.4 µM (active) in test [3]; 23.7 µM (active) in test [4]; 7.5 µM (active) in test [15]; 3.89 µM (active) in [12]; 4.22 µM (active) in test [5]. Moreover, the Potency in test [6] was 3.09 µM (active).
For the molecule `CSc1ccc(/C=C2/C(C)=C(CC(=O)O)c3cc(F)ccc32)cc1`, the Potency result in [1], in test [13], in test [14], in [8], in test [9] and in test [10] was “inactive” each time. The Potency entry in test [2], in test [11], in [3], in [4], in test [15] and in test [12] was “inactive” throughout. In addition, the Potency entry in test [5] and in test [6] was “inactive” in each case.
As to `Cc1ccc(CCn2c3c(c4cc(Cl)ccc42)CN(C)CC3)cn1`, the Potency entry in test [1], in test [7], in [13], in test [9], in test [10] and in test [2] was “inactive” throughout. The Potency entry in test [11], in test [4], in test [15] and in [5] was “inactive” each time.
With `CCCCCCCCCCCCCCCC[N+](C)(C)Cc1ccccc1`, the Potency in test [14] is 13.3 µM (active); in [9], 30.9 µM (active); in test [11], 23.7 µM (active); in [15], 21.1 µM (active); in test [12] it was 11 µM (active); in [5], 11.9 µM (active).
For `O=C1OC2(c3ccccc31)c1cc(I)c(O)c(I)c1Oc1c2cc(I)c(O)c1I`, the Potency entry in test [1], in test [7], in test [14], in test [9], in test [10] and in test [2] was “inactive” each time. The Potency entry in test [3] and in test [15] was “inactive” each time.
With `CC(C(O)c1ccccc1)N(C)CCOC(c1ccccc1)c1ccccc1` (stereo not drawn), the Potency entry in test [7], in test [10] and in test [4] was “inactive” in each case. Moreover, the Potency was 30.7 µM (active) in test [3], 21.9 µM (active) in test [12] and 27.6 µM (active) in test [6].
For `Cc1cc(OCCOCC[N+](C)(C)Cc2ccccc2)ccc1C(C)(C)CC(C)(C)C`, the Potency was 21.1 µM (active) in test [13]; 10.6 µM (active) in test [14]; 0.001 µM (active) in test [9]; 34.4 µM (active) in test [3]; 21.1 µM (active) in test [15]; 6.17 µM (active) in [12]. Moreover, the results for the Potency in test [5] and in [6] were 10.6 µM (active) and 4.37 µM (active), respectively. Also, in test [4], the Potency result is “inactive”.
For the molecule `CCCCCCCCCCCCCCCCCCNC(=O)OC1CCN(C(=O)OC[C@H](COC(=O)N(Cc2cccc[n+]2CC)C(=O)c2ccccc2OC)OC)CC1`, the Potency is 8.41 µM (active) in test [8]; 21.9 µM (active) in test [9]; 23.7 µM (active) in [11]; 8.71 µM (active) in test [12]; 11 µM (active) in [6].
Consider `CCC[C@H](N[C@@H](C)C(=O)N1[C@H](C(=O)O)C[C@@H]2CCCC[C@@H]21)C(=O)OCC`, for which the Potency entry in test [7], in test [13], in test [9], in [10], in [2] and in [11] was “inactive” throughout. In addition, the Potency result in test [4], in test [15] and in [12] was “inactive” in each case.
Take `CCN(CC)CCOc1ccc(/C(=C(\Cl)c2ccccc2)c2ccccc2)cc1`: the Potency was 18.8 µM (active) in test [13]; 21.1 µM (active) in [14]; 26.6 µM (active) in test [11]; 30.7 µM (active) in test [3]; 18.8 µM (active) in [15]; 15.5 µM (active) in test [12]. Moreover, in test [6], the Potency was 24.6 µM (active).
On to `Nc1c2ccccc2nc2ccccc12`, for which the Potency was 6.68 µM (active) in [14]; 11.9 µM (active) in [8]; 8.71 µM (active) in test [9]; 3.76 µM (active) in [10]; 9.7 µM (active) in test [3]; 12.3 µM (active) in test [12]. In addition, the Potency in test [6] is 24.6 µM (active).
Regarding `CN1CCC(Nc2ncc3ncnc(Nc4ccc(F)c(Cl)c4)c3n2)CC1`, the Potency entry in test [1], in test [13], in test [10], in test [11] and in [4] was “inactive” each time. The Potency in test [14] was 21.1 µM (active); in test [9], 17.4 µM (active); in test [3], 17.2 µM (active); in test [5], 26.6 µM (active); in test [6], 27.6 µM (active).
For `CC(C)(C)C1CCC(CC2=C(O)c3ccccc3C(=O)C2=O)CC1` (stereo not drawn), the Potency entry in test [1], in [2] and in test [5] was “inactive” each time. The Potency in [7] was 3.35 µM (active); in test [8], 5.31 µM (active); in [15], 9.44 µM (active); in test [12], 24.6 µM (active).
For `O=C(Nc1ccc(Cl)cc1)Nc1ccc(Cl)c(C(F)(F)F)c1`, the Potency in test [13] is 3.35 µM (active); in test [14], 21.1 µM (active); in test [8] it was 4.73 µM (active); in test [9] it was 27.6 µM (active); in [10] it was 5.96 µM (active); in [11], 13.3 µM (active). The figures for the Potency in test [3] and in test [12] were 8.64 µM (active) and 9.78 µM (active), respectively.
Turning to `Nc1ccc2cc3ccc(N)cc3nc2c1`, the Potency in [7] was 26.6 µM (active); in test [14], 13.3 µM (active); in test [9], 9.78 µM (active); in [10], 4.73 µM (active); in test [3], 7.7 µM (active); in test [15] it was 4.22 µM (active). Besides, the Potency in test [12] is 7.77 µM (active).
